Assay outcomes deposited in PubChem by National Center for Advancing Translational Sciences (NCATS).
LASV entry inh – blocks Lassa virus binding to or entry into cells; Lassa virus pseudotype entry inhibition, cell reporter; Potency, µM (titrated, usually from 37.9 µM), for the others: at the highest dose activity change, negative = inhibition, actives largely listed as inhibitors; 300,000 tested, 1.2% active; calls by dose curve; tested in HEK293 cells; note: potency is the fitted concentration of half-maximal effect; nearly all actives have a fitted effect of over 50% in size
FMDV inh – antivirals against foot and mouth disease virus. FMDV antiviral cell-based qHTS. Potency, µM (highest dose often 57.9 µM), without a hit: at the highest dose activity change, negative = inhibition, most hits filed as inhibitors. 410,000 tested, 1.2% active. AID 1159524; calls by dose curve; tested in HEK293T cells; note: read-out not given here; potency is the fitted concentration of half-maximal effect; nearly all actives have a fitted effect of over 45% in size
HCMV inh – human cytomegalovirus inhibition; activity change, negative = inhibition, % at 57.5 µM; HFF cells, HCMV-luciferase reporter, 72 h; hits give low values; 410,000 tested, 4.5% active; in the data active = activity change below about -60%; inconclusive = no clear call, values can overlap the other calls; inactive = above about -39%
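Two-dose cell screen: HFF monolayers treated with compounds and infected with luciferase-expressing HCMV at 1 PFU/cell, 72 h at 37C, then lysed for luciferase measurement.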
MARV entry inh – Marburg virus entry inhibition; Potency, µM (series often up to 37.8 µM), without a hit: at the highest dose activity change, negative = inhibition, actives largely listed as inhibitors; 300,000 tested, 1.8% active; Marburg virus pseudotyped entry inhibition, cell reporter; AID 540276; calls by dose curve; tested in HEK293 cells; note: potency is the fitted concentration of half-maximal effect
Active calls of the source: *; u = inconclusive; x = not tested or not shown; [ ] = another dose, or the depositor's remark. Shown are actives, neighbours in structure and some others; about 6.2% of the full set was active somewhere. % is set by controls: 0 for no effect and ±100 for the full control effect.

SMILES | LASV entry inh | FMDV inh | HCMV inh | MARV entry inh
Cc1ccc(C(=O)Nc2ncc3c(Cl)cccc3n2)cc1 | u | 10µM* | -89.9* | u
O=C(NCCc1nc2ccccc2[nH]1)c1cccc(Br)c1 | 2.5% | -24.4% | -70.0* | 0.8%[46.1 µM]
Fc1cc(F)cc(NC(=S)Nc2ccccc2N2CCOCC2)c1 | -9.3%[46.1 µM] | -25.9% | -62.2* | u
CCOc1cc(/C=C/c2nc3ccccc3c(=O)[nH]2)ccc1O | x | 0.0% | 109.5 | x
COc1cc(OC)c2cc(-c3ccncc3)cnc2c1 | x | -1.8% | x | x
COc1cccc(NC(=O)CN(C)C(=O)/C=C/c2ccc(S(=O)(=O)N3CCCCCC3)cc2)c1 | x | -14.7% | -38.2 | x
O=C(CCc1ccccc1)Nc1ccc(NC(=O)c2ccco2)cc1 | u | x | -23.9 | 22.8%
CCC(=NCc1ccc2c(c1)OCO2)c1c(O)n(C2CCCCC2)c(=O)[nH]c1=O | 13µM* | u | u | u
Fc1cc(Br)ccc1Nc1nc2ccccc2n2nnnc12 | x | 17.1% | -72.9* | x
CCCc1cc(=O)[nH]c(SCC(=O)Nc2sc3c(c2C#N)CCC(C)C3)n1 (stereo unspecified) | -10.0%[46.1 µM] | 7.4% | -61.0* | 33.2%[46.1 µM]
COc1ccc(C(=O)CSc2nc(C)cc(=O)[nH]2)cc1 | -1.8% | 28.5% | 2.9 | 22.1%
CC1=Nc2cc(C(=O)NCCCN3CCN(C)CC3)ccc2Sc2ccc(C)cc21 | x | 1.7% | -23.9 | x
Cc1cccc(N2C(=O)CC(Sc3nccc(C)n3)C2=O)c1 (stereo unspecified) | -4.5% | -9.9% | -97.6* | 11.1%
Cc1ccc(F)cc1CNC(=O)c1sc2ncnc(NCC3CCCO3)c2c1C (stereo unspecified) | x | -18.5% | x | x
COc1ccc(CCNC(=O)CCn2c(=O)c3ccccc3n(CC(=O)Nc3cccc(C)c3)c2=O)cc1OC | 27.5%[46.1 µM] | -8.9% | -1.7 | -8.4%[46.1 µM]
Cn1cnnc1Sc1ccc(CN2CCOc3ccc(C4=Cc5ccccc5C4)cc3C2)o1 | x | 30.4% | x | x
CCOC(=O)Cc1csc(NC(=S)NC(=O)c2ccc(Cl)cc2)n1 | -1.7% | 3.2% | -84.1* | 3.6%[46.1 µM]
Cc1cc(=O)[nH]c(SCC(=O)Nc2ccc3c(c2)CCC3)c1C#N | x | 19.0% | -76.6* | x
CC(Oc1ccccc1)C(=O)Nc1nc2ccc(S(N)(=O)=O)cc2s1 (stereo unspecified) | 1.0%[46.1 µM] | 11.4% | 18.9 | x
CCn1nc(C)cc1C(=O)Sc1ccc(Cl)cc1Cl | 14.9% | u | -107.9* | 2.2%[46.1 µM]
COc1cc([C@@H]2C(C#N)=C(N)Oc3cc(C)n(CCc4ccccc4)c(=O)c32)cc2c1OCO2 | x | x | x | -22.5%
COc1ccc(NC(=O)C2Cc3c(-c4cccc(F)c4)ccnc3O2)cc1OC (stereo unspecified) | x | 15.8µM* | -75.9* | x
CCOc1ccc2nc(NC(=O)c3cccc(-c4cc5ccccc5oc4=O)c3)sc2c1 | 15.0% | 4.9% | -30.3 | u
CCOC(=O)C1=C(CCc2ccccc2)NC(=O)NC1c1ccc(Br)cc1 (stereo unspecified) | x | -11.1% | -13.8 | x
Cc1onc(-c2c(F)cccc2Cl)c1-c1ncc(-c2ccc(Cl)cc2)o1 | x | x | -76.0* | x
SMILES | LASV entry inh | FMDV inh | HCMV inh | MARV entry inh
C[C@H](NC(=O)c1ccco1)C(=O)Nc1nc(-c2ccccn2)cs1 | -12.4%[46.1 µM] | -18.1% | -24.6 | -7.4%
O=C(COc1cccnc1[N+](=O)[O-])N1CCC(Cc2ccccc2)CC1 | -4.1%[46.1 µM] | 10.1% | -75.8* | u
Cc1ccc(NC(=O)COC(=O)C2=COCCO2)c([N+](=O)[O-])c1 | 1.0% | -7.7% | -10.8 | 23.4%[46.1 µM]
NC(=S)c1ncc(C(F)(F)F)cc1Cl | 0.1% | -7.8% | 6.0 | 15.9%
COc1cc(C(=O)OCC(=O)Nc2ccc(OC(F)F)cc2)cc(OC)c1OC | u | 0.0% | -10.8 | u
c1cc2c(cc1Nc1nc(-c3ccc4c(c3)OCO4)cs1)OCCO2 | u | 16.5% | 17.3 | 13.6%
O=C(CCCc1ccccc1)Nc1ccnn1C1CCN(Cc2ccccc2)CC1 | x | 29.0% | 0.0 | x
Cc1cccc(-n2c(/C=C/c3cccc4ccccc34)nc3ccccc3c2=O)c1 | 15.9%[46.1 µM] | u | u | x
CC(=O)c1c(C)[nH]c(C(=O)OCC(=O)Nc2cc(C(F)(F)F)ccc2N2CCOCC2)c1C | 22.4µM* | -5.7% | -14.8 | u
O=C(NC1=C(Nc2ccc(Cl)cc2)C(=O)c2ccccc2C1=O)c1ccccc1 | u | -16.9% | -64.5* | u
CCc1cc(C(=O)NNC(=S)NC(C)c2ccccc2)cs1 (stereo unspecified) | -13.9% | -25.0% | -73.1* | -16.1%
O=c1c2ccccc2c(-c2ccccc2)nn1Cc1ccc(Cl)cc1 | -0.4% | -13.6% | 22.4 | -27.6%
CC(C)C(O)c1ccc2c(c1)CN(C(=O)c1ccccc1-n1cccn1)CCO2 (stereo unspecified) | x | -1.7% | x | x
CCC(=O)Nc1ccc2c(c1)Cc1cc([N+](=O)[O-])ccc1-2 | u | 34.6% | -86.2* | -5.8%
CCOC(=O)c1c(-c2ccccc2)oc2cc(CN(C)C)c(O)c(CN(C)C)c12 | u | 6.2% | -105.6* | u
Cc1ccc(NC(=O)c2cc(-c3ccc(C)o3)nc3ccccc23)cc1 | 12.7% | x | 18.3 | -20.1%
CC(=O)Nc1sc2c(c1CN1CCN(c3ccc(F)cc3)CC1)CCCC2 | u | u | 1.2 | 10µM*
CCOC(=O)c1cccnc1SCC(=O)Nc1ccc(C)cc1 | 23.8% | 33.7% | 46.3 | 4.6%[46.1 µM]
O=Cc1cnc(N2CCN(c3ccccc3)CC2)s1 | 2.2%[46.1 µM] | -1.9% | 13.9 | u
NCCC(=O)O | x | -5.1% | x | x
Cc1ccc(-n2nnnc2SCC(=O)Nc2ccccc2N2CCCCC2)cc1C | u | -1.0% | -27.2 | 12.6µM*
